Source: PubChem (several laboratories)
Peg3 prom inh = Peg3 promoter-driven luciferase inhibitors, primary screen, cell-based, HeLa, luciferase luminescence. HeLa PEG-Prom luciferase reporter, overnight. inhibition, % at 20 µM. actives 1.7% (n = 360,000). AID 588405, 2011;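 active = inhibition of at least 50% at 20 µM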
HIF-2a block = HIF-2a reporter inhibitors, primary screen, luminescence, 786-0 RCC cells; actives 0.72% (n = 360,000); AID 624352, 2012; inhibition, % at 18.8 µM; 786-0 RCC cells HIF-2a reporter, luciferase luminescence, overnight;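 active = inhibition of the luminescence signal of 40% or more relative to plate controls, in a single-dose primary screen at 18.75 µM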
EBV LMP1 NFkB = EBV LMP1-driven NF-kappaB luciferase reporter inhibitors, primary screen, cell-based, luminescence, single point. LMP1-induced NF-kappaB luciferase reporter cells. inhibition, % at 12.5 µM. actives 0.69% (n = 350,000). AID 504558, 2011; in the data active = inhibition above about 41%;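 also: 0% = neutral control wells and 100% = reference inhibitor control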
TROY signal inh = inhibitors of TROY-driven NF-kB signaling, primary screen, Q293 LMP1-TROYcd cells, NF-kB luciferase, uHTS; Q293 LMP1-TROYcd NF-kB luciferase reporter, 4 h; inhibition, % at 10 µM; actives 0.98% (n = 360,000);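 active = compounds whose plate-normalised and pattern-corrected inhibition of the luciferase reporter signal at the single screening dose is 50% or more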
TWEAK-Fn14 inh = inhibitors of TWEAK-Fn14 signaling, primary screen, luciferase reporter cells, uHTS; TWEAK-stimulated Fn14 reporter cells, luciferase luminescence, 8 h; inhibition, % at 10 µM; actives 2% (n = 360,000); AID 1159606, 2016; in the data active = inhibition above about 50%
MITF TRPM1 inh = inhibitors of MITF-dependent TRPM1 promoter reporter, primary screen, cell-based, SK-MEL-5, single point, luciferase | SK-MEL-5 TRPM1 promoter luciferase, 24 h | inhibition, % at 12.5 µM | actives 0.83% (n = 330,000) | AID 488899, 2010;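 active = mean inhibition across replicates of 60% or more, whatever share of single replicates reaches that level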
The depositor's hits bear a star; . = not tested or not shown. Sampled rows, rich in hits. Any-hit rate of the full collection: about 4%.

SMILES	Peg3 prom inh	HIF-2a block	EBV LMP1 NFkB	TROY signal inh	TWEAK-Fn14 inh	MITF TRPM1 inh
CN1CCN(CCCNC(=O)c2ccc3c(Cl)c4c(nc3c2)CCCC4)CC1	87.1*	-20.2	-22.3	-4.2	-17.6	-17.0
NNc1ccc2c(C(F)(F)F)cc(C(F)(F)F)nc2n1	-6.5	-59.6	-3.3	-3.5	15.9	-5.2
O=C(Nc1nc(-c2ccc(S(=O)(=O)N3CCCC3)cc2)cs1)C1COc2ccccc2O1 (stereo not given)	47.7	12.0	6.2	36.7	60.8*	39.7
CC(=O)c1c(C)oc2ccc(NS(=O)(=O)c3ccc(F)cc3C)cc12	29.5	14.6	10.3	32.9	56.3*	6.2
CC(C)(C)C1=CC(=O)C(=O)C(C(C)(C)C)=C1	73.4*	42.0*	5.1	5.0	14.8	.
CCCCN(CCCC)Cc1cc(=O)oc2cc(OC)c(Cl)cc12	19.6	6.6	.	-0.7	11.3	.
COc1ccc2sc(N(CCCN(C)C)C(=O)c3ccc(S(=O)(=O)N(C)Cc4ccccc4)cc3)nc2c1	-9.8	-19.4	-11.0	-0.9	-9.2	22.1
COC(=O)c1c(C)oc2ccc(N(C(=O)c3ccncc3)S(=O)(=O)c3ccc(C)cc3C)cc12	41.0	28.1	28.0	65.6*	79.6*	21.1
CCCCC(=O)N(C)c1c(CC)nc2c(OCc3cc(Cl)cc(Cl)c3)cccn12	27.0	5.2	.	4.1	8.6	.
COCC(=O)Nc1ncc(S(=O)(=O)c2ccc([N+](=O)[O-])cc2)s1	10.3	3.4	-1.4	7.2	12.6	8.5
Oc1ccc(-c2csc(Nc3ccc4c(c3)OCO4)n2)c(O)c1	-316.2	-310.6	-80.4	-22.1	15.0	-48.6
Cc1ccc2nc(/C(C#N)=C/c3ccc(-c4cccc([N+](=O)[O-])c4)o3)[nH]c2c1	114.5*	13.8	3.7	36.6	-23.6	10.7
Cc1cc(C)nc(SCc2ccc(C(=O)N/N=C/c3ccncc3)cc2)n1	5.8	15.0	4.8	-2.5	13.1	4.7
CC1CCCC(C)N1CCOc1cc(N)ccc1C#N (stereo not given)	6.5	13.9	-4.0	1.0	0.4	4.3
COCCNC(=O)CCc1nnc(Cc2ccc(-c3ccccc3)cc2)o1	-2.3	-13.0	-4.2	-10.1	1.6	1.6
c1ccc(-c2cnnc(-c3ccccn3)n2)cc1	-242.7	-198.4	-5.7	-53.6	-11.6	-83.3
COc1ccc(OC)c(C(=O)c2coc3ccc(OC(C)=O)cc23)c1	-69.4	-27.1	1.4	-54.1	-23.0	-14.7
COC(=O)c1ccc2nc(-c3ccc(OC)c(OC)c3)c(Cc3cccc(F)c3)n2c1	.	-3.0	.	-12.8	-18.1	.
COc1cccc(C(=O)Nn2c(-c3cccs3)nc3ccccc3c2=O)c1OC	21.9	11.1	15.2	1.5	7.2	16.9
O=C1/C(=C\c2cccnc2)Sc2ccccc21	-60.3	-41.3	-9.2	-7.6	-5.7	-3.8
COc1ccc(C(=O)NCCCNC(=O)c2cc3ccccc3[nH]2)cc1OC	14.5	17.1	75.5*	15.7	-3.1	12.9
COC(=O)[C@]1(C)N[C@H](CN(C)S(=O)(=O)c2ccc(-c3ccccc3)cc2)[C@@H]2C(=O)N(C)C(=O)[C@@H]21	5.0	-9.3	-4.7	-6.0	-4.5	-3.4
O=C(Nc1cc(Sc2ccccn2)cc([N+](=O)[O-])c1)c1cccc(F)c1	16.7	-14.3	-3.3	28.0	64.9*	10.3
N=C1C(c2nc(-c3ccc(F)cc3)cs2)=C(O)CN1Cc1ccc(Cl)cc1	31.7	-3.0	-17.7	2.5	105.9*	-10.2
CC(=O)N(C)c1ccc(OCC(O)Cn2c3ccc(Cl)cc3c3cc(Cl)ccc32)cc1 (stereo not given)	61.3*	27.5	-60.3	62.9*	47.6	-3.0
SMILES	Peg3 prom inh	HIF-2a block	EBV LMP1 NFkB	TROY signal inh	TWEAK-Fn14 inh	MITF TRPM1 inh
COc1ccc(-n2ncc3c(NC(C)C)ncnc32)cc1	-168.8	-81.8	36.6	27.5	63.6*	-14.3
CCCCCCCCN1C(=O)[C@H](CC(=O)N2CCCC2)C[C@@]2(C(=O)OCC)CCCC=C12	.	8.4	.	-9.4	-10.8	.
C=CCNc1nc(-c2ccccn2)nnc1-c1ccccc1	34.6	7.1	-40.8	15.7	-10.5	78.3*
Cc1nn(C(=O)c2cc3sccc3[nH]2)c(C)c1C	-171.8	-267.5	-10.3	-44.8	-26.0	-43.6
CCOC(=O)C(=NCC1CCCO1)NNc1ccccc1Cl (stereo not given)	0.0	1.4	0.4	-11.5	-32.0	8.1
Cc1ccc(S(=O)(=O)c2nc(S(=O)(=O)c3ccc(C)cc3)c(N3CCN(CCO)CC3)s2)cc1	2.3	8.0	13.2	13.7	19.1	12.6
CC(OC(=O)Nc1ccccc1)C(=O)OC1CCCCC1 (stereo not given)	-51.2	-76.7	-3.7	-19.3	-11.7	-37.9
CCCCCCCCn1c2c(c(=N)c3ccccc31)CCC2	86.4*	3.9	7.8	47.1	70.6*	89.9*
COc1ccccc1N1CCN(CC(=O)Nc2cc(F)ccc2C)CC1	28.1	17.5	-13.0	-1.2	10.0	4.5
Cc1nn(-c2ccc(F)cc2)c2nc(N)c(C#N)c(-c3cccs3)c12	84.2*	10.1	4.5	-4.0	26.4	7.6
NC(=O)c1ccsc1NC(=O)COC(=O)Cc1cccc2ccccc12	-3.6	1.7	20.7	60.9*	54.8*	22.5
O=C(N/N=C/c1ccccc1)c1[nH]c2ccc(Br)cc2c1-c1ccccc1	-1.1	30.5	12.9	13.6	42.4	74.4*
CCSC(=O)N1c2ccc(OC)cc2C=CC1C#N (stereo not given)	-48.4	-17.9	-0.5	8.9	-5.8	48.0
COCCNC(=O)c1cccc2c1C(=O)c1ccc(N3CCOCC3)cc1S2(=O)=O	-23.3	-4.3	-4.3	-13.2	-5.2	-3.0
O=C(/C=C/c1ccc(S(=O)(=O)N2CCOCC2)cc1)N1CCN(c2ccccc2)CC1	66.3*	13.7	16.1	15.4	23.4	6.8
